Screens deposited in PubChem BioAssay by National Center for Advancing Translational Sciences (NCATS).
ELG1 genotox: induces genotoxicity in HEK293T cells with luciferase-tagged ELG1; Potency, µM (titrated, usually from 46 µM), for inactives: at the top dose activity change, positive = activation, usual class: activators; hit rate 1.3% among 330,000; HEK293T ELG1-luciferase reporter, luminescence, 16 h; AID 504466; further: % of control where 0% means no effect; nearly all actives have a fitted effect of over 60% in size
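Genotoxic stress is detected as increased luminescence from luciferase-tagged ELG1 in HEK293T cells, measured with ONE-Glo after a 16 hr treatment at 37 °C.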
FLuc modulator: counter-screen for miR-21 project: firefly luciferase inhibitors or activators | hit rate 6.9% among 360,000 | P08659 | purified FLuc, Km substrates, luminescence inhibition | Potency, µM (top dose mostly 57.5 µM), without a hit: at the highest dose activity change, negative = inhibition, usual class: inhibitors | AID 588342;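 further: plate controls were vehicle for no effect and reference inhibitor for full effect; nearly all actives have a fitted effect of over 55% in size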
Target sequence (P08659 whole entry, looked up): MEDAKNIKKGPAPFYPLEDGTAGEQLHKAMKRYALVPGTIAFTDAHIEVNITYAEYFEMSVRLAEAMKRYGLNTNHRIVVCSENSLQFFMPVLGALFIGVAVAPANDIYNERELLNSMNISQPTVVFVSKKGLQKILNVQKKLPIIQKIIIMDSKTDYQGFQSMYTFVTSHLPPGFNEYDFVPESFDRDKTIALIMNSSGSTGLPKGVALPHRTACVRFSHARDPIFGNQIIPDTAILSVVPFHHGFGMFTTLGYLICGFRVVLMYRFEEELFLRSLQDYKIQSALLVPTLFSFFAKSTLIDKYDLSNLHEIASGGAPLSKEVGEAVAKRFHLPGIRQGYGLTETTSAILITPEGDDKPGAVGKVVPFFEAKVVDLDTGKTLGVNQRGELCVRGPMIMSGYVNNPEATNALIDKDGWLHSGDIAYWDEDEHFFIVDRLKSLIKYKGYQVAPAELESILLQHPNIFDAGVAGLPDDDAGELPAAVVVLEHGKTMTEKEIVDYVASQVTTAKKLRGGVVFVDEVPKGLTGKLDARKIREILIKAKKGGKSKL
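Purified P. pyralis luciferase, 10 nM final, with Km-level 10 uM D-luciferin and 10 uM ATP in 50 mM Tris acetate pH 7.5, 10 mM Mg acetate, 0.01% Tween-20, 0.05% BSA; 6-point qHTS titration about 60 µM downward; luminescence read.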
NPC1 promoter act: activates the NPC1 promoter. Huh7 NPC1 promoter luciferase reporter, 24 h. Potency, µM (doses to about 9.22 µM), inactives show top-dose activation, hits mostly activators. hit rate 2.4% among 320,000; further: % of control where 0% means no effect; nearly all actives have a fitted effect of over 60% in size
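Luminescence from an NPC1 promoter-driven luciferase reporter in stably transfected Huh7 cells was measured after 24 h compound treatment at 37 °C, followed by 10 min ambient incubation with luciferase detection reagent.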
Rab9 promoter act: Rab9 promoter activation; Huh7 Rab9 promoter-luciferase reporter, luminescence, 24 h; Potency, µM (top dose mostly 9.22 µM), for inactives: top-dose activation, negative = inhibition, actives largely listed as activators; hit rate 2.8% among 320,000; further: % of control where 0% means no effect; nearly all actives have a fitted effect of over 60% in size
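Stable Rab9-luc Huh7, 1500 cells/well, 2 h settle; cmpd in DMSO, 24 h, 37 °C/5% CO2; luciferase reagent 10 min RT; luminescence.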
ELG1 DNA repair: ELG1-dependent DNA repair inhibition | HEK293T ELG1-luciferase reporter, luminescence, 16 h; DNA damage induced by 5-fluorouridine | Potency, µM (doses to about 46.1 µM), without a hit: top-dose activity change, negative = inhibition, actives largely listed as inhibitors | hit rate 2.3% among 330,000 | AID 504467; further: on the % scale 0 is the no-effect control and ±100 the full control effect; nearly all actives have a fitted effect of over 55% in size
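5-Fluorouridine DNA damage + compound/DMSO, 2,000 cells/well, 16 h, 37 °C/5% CO2. ONE-Glo, 30 min RT, luminescence. Readout = decrease in reporter signal.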
SMN2 splice up: increases expression of the SMN2 splice variant; Potency, µM (doses to about 46.1 µM), inactives show top-dose activity change, positive = activation, most hits filed as activators; HEK293 SMN2-luciferase splicing reporter, luminescence, 30-36 h; hit rate 2.8% among 210,000; further: % of control where 0% means no effect; nearly all actives have a fitted effect of over 55% in size
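HEK293 cells carry an SMN2 minigene-luciferase reporter in which exon 7 inclusion puts luciferase in frame. Cells were seeded at 2000 cells/well, attached for 10-12 hours, then exposed to compounds for 30-36 hours at 37C before ONE-Glo luminescence.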
* = called active by the depositor; [ ] = another dose, or the depositor's remark. In the library only some 9.2% were active in any assay of this set; here they are far more common. The call rests on the fitted dose curve; in most records, active means well fitted curve in the direction sought with a large enough effect; inconclusive means small, poorly fitted or top-dose-only effect, or another doubt; inactive means no such curve, though single readings can be large; an effect the other way counts as inactive or inconclusive. Potency means the concentration at half of the fitted maximal effect.

Results for O=C(CN1C(=O)CCc2cc(S(=O)(=O)N3CCCCC3)ccc21)NCc1ccc(Cl)cc1 ?
FLuc modulator: -7%

How did Cc1cccc(C(=O)Nc2ccc(C)c(OC(=O)c3cccc(C)c3)c2)c1 do in these assays?
ELG1 genotox: inconclusive; FLuc modulator: -14%; NPC1 promoter act: 1%; Rab9 promoter act: 12%; ELG1 DNA repair: inconclusive; SMN2 splice up: -11%

Results for Cc1ccc2c(c1)C(c1ccc(F)cc1)N(C(=O)C(C)C)CC(=O)N2 (configuration not stated) ?
FLuc modulator: 3%; SMN2 splice up: 5%

Results for CCOc1ccc2nc(SCC3CC3(Cl)Cl)[nH]c2c1 (configuration not stated) ?
ELG1 genotox: inconclusive; FLuc modulator: 7.6µM*; NPC1 promoter act: 2.5µM*; Rab9 promoter act: 3.2µM*; ELG1 DNA repair: inconclusive

How did CCOc1ccccc1NC(=O)c1cccc(S(=O)(=O)N(Cc2ccccc2)c2ccccc2OC)c1 do in these assays?
ELG1 genotox: -2%; FLuc modulator: 6%; NPC1 promoter act: -9%; Rab9 promoter act: -3%; ELG1 DNA repair: -17%; SMN2 splice up: -17%

How did CC(C)(C)NC(=O)COC(=O)c1c2c(nc3ccccc13)CCC2 do in these assays?
ELG1 genotox: -19%; FLuc modulator: -8%; NPC1 promoter act: -8%; Rab9 promoter act: 3%; ELG1 DNA repair: inconclusive

How did CCC(=O)NNC(=O)c1cc(COc2cc(Cl)cc(Cl)c2)on1 do in these assays?
ELG1 genotox: -1%; FLuc modulator: -2%; NPC1 promoter act: -1%; Rab9 promoter act: 2%; ELG1 DNA repair: -2%

What do the screens show for `Cc1cc(C(=O)COC(=O)c2csc3c2CCCC3)c(C)n1C`?
ELG1 genotox: 12%; FLuc modulator: 12µM*; NPC1 promoter act: 15%; Rab9 promoter act: 10%; ELG1 DNA repair: inconclusive; SMN2 splice up: -20%

How did CC(C)(C)c1ccc(C(=O)Nc2ccc(CC(=O)O)cc2)o1 do in these assays?
ELG1 genotox: -7%; FLuc modulator: 4.3µM*; NPC1 promoter act: -15%; Rab9 promoter act: -19%; ELG1 DNA repair: 0%; SMN2 splice up: -28%

How did C=CCn1c(/N=C/c2ccc(OC)cc2)nc2ccccc21 do in these assays?
ELG1 genotox: -2%; FLuc modulator: 0.43µM*; NPC1 promoter act: -5%; Rab9 promoter act: -2%; ELG1 DNA repair: -6%

What do the screens show for `N=C1/C(=C\c2ccc(OC(=O)c3ccco3)cc2)C(=O)N=C2SC=NN12`?
ELG1 genotox: -2%; FLuc modulator: 15µM*; NPC1 promoter act: -2%; Rab9 promoter act: 1%; ELG1 DNA repair: -9%; SMN2 splice up: inconclusive

Results for O=C(Nc1cnc2ccccc2c1)c1cccnc1 ?
ELG1 genotox: 4.6µM*; FLuc modulator: 11µM*; NPC1 promoter act: 3.2µM*; Rab9 promoter act: 2.2µM*; ELG1 DNA repair: inconclusive; SMN2 splice up: 13µM*

What do the screens show for `COc1cc(C(=O)Nc2sc3c(c2C#N)CCCC3)c(Br)c(OC)c1OC`?
FLuc modulator: -18%; SMN2 splice up: 7%

How did c1ccc(-n2ncc3c(NCCCN4CCOCC4)ncnc32)cc1 do in these assays?
ELG1 genotox: inconclusive; FLuc modulator: 24µM*; NPC1 promoter act: 3.2µM*; Rab9 promoter act: 4µM*; ELG1 DNA repair: inconclusive; SMN2 splice up: inconclusive

How did O=C(c1cc(-c2ccc(F)cc2)nc2ccccc12)N1CCC1 do in these assays?
ELG1 genotox: -4%; ELG1 DNA repair: inconclusive

How did Cc1cc(C)n2c(Nc3ccc(C(C)C)cc3)c(-c3ccsc3)nc2n1 do in these assays?
FLuc modulator: 11µM*; SMN2 splice up: 1%

Results for Cc1cc2nc(/C=C/c3nc4cc(C)c(C)cc4[nH]3)[nH]c2cc1C ?
ELG1 genotox: 0%; FLuc modulator: inconclusive; NPC1 promoter act: -3%; Rab9 promoter act: 6%; ELG1 DNA repair: inconclusive

How did C=CCn1c(O)c(N=NC(=S)Nc2ccccc2F)c2ccccc21 do in these assays?
ELG1 genotox: -1%; FLuc modulator: 4%; NPC1 promoter act: -2%; Rab9 promoter act: -7%; ELG1 DNA repair: 6.5µM*; SMN2 splice up: -62%

Results for O=C(OCC(=O)c1ccc(Cl)cc1Cl)c1cnccn1 ?
ELG1 genotox: 3%; FLuc modulator: 12µM*; NPC1 promoter act: -1%; Rab9 promoter act: -2%; ELG1 DNA repair: -2%

Results for Cc1[nH]c2ccccc2c1C(=O)COc1ccccc1F ?
ELG1 genotox: 13%; FLuc modulator: 21µM*; NPC1 promoter act: 16%; Rab9 promoter act: 22%; ELG1 DNA repair: inconclusive

What do the screens show for `C/C=C/C=C\C(=O)Nc1cccc(C2=NOC3(C2)C[C@@H](C(N)=O)N(C(=O)c2cc([N+](=O)[O-])cc([N+](=O)[O-])c2C)C3)c1` (some centres not stated)?
ELG1 genotox: 2%; FLuc modulator: 7.6µM*; NPC1 promoter act: -2%; Rab9 promoter act: -1%; ELG1 DNA repair: -16%

How did Cc1ccnc(NS(=O)(=O)c2ccc(NC(=O)CSc3nc(-c4ccccc4)cc(=O)[nH]3)cc2)n1 do in these assays?
ELG1 genotox: 1%; FLuc modulator: 13µM*; NPC1 promoter act: -1%; Rab9 promoter act: -12%; ELG1 DNA repair: 7%; SMN2 splice up: -5%

How did NC(=S)N/N=C/c1ccc(-c2ccc(SC(F)F)cc2)o1 do in these assays?
ELG1 genotox: -4%; FLuc modulator: 24µM*; NPC1 promoter act: 0%; Rab9 promoter act: 0%; ELG1 DNA repair: inconclusive

What do the screens show for `Cc1ccc(NC(=O)C2CCCN(c3ncnc4c3nc3n4CCCCC3)C2)nc1` (configuration not stated)?
ELG1 genotox: -8%; FLuc modulator: 0%; NPC1 promoter act: 0%; Rab9 promoter act: -5%; ELG1 DNA repair: 3.3µM*

How did O=C(O)c1cccc(Nc2nc(-c3cc4ccccc4oc3=O)cs2)c1 do in these assays?
ELG1 genotox: inconclusive; FLuc modulator: 6µM*; NPC1 promoter act: 2.8µM*; Rab9 promoter act: inconclusive; ELG1 DNA repair: inconclusive

Results for COc1cc2c(cc1OC)C1O[C@](CCCCN3C(=O)c4ccccc4C3=O)(C2)OC2=C1C(=O)c1ccccc1C2=O ?
FLuc modulator: -3%[11.5 µM]; NPC1 promoter act: 7%[1.84 µM]; Rab9 promoter act: 6%[1.84 µM]

How did COc1cc(-c2noc(-c3cccc(Cl)c3)n2)cc(OC)c1OC do in these assays?
ELG1 genotox: -6%; FLuc modulator: -5%; NPC1 promoter act: 2%; Rab9 promoter act: 6%; ELG1 DNA repair: 13%; SMN2 splice up: -12%
